Assay results as given in PubChem BioAssay AID493203 (National Center for Advancing Translational Sciences (NCATS), 2011).
Results filed as inconclusive are left out. Activity calls are given as the source filed them. Calls follow the shape of the dose curve; as a rule, active = well fitted activation curve with a large enough effect; inconclusive = small, poorly fitted or top-dose-only effect; inactive = flat fitted curve, though single readings scatter.

assay: qHTS Assay for NPC1 Promoter Activators: Initial hit validation from the primary screen; details: Huh7 NPC1 promoter-luciferase reporter, luminescence, 24 h; series mostly up to 46.1 µM; activity, positive = activation: at the top concentration;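 as to activity, positive = activation: reporter driven by the mutant form of the NPC1 promoter; % of control where 0% means no effect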
Procedure, shortened: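 Huh7 cells stably carrying NPC1 promoter-luciferase, 1500 cells per well in OP-MEM I with 10% FBS; compounds added after 2 hours and incubated 24 hours at 37C. Luminescence read 10 minutes after Amplite luciferase reagent.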
Potency is read from the fitted curve at half-maximal effect.

Structure (SMILES) | activity, positive = activation | Potency
Cc1ccc(C(=O)Nc2nnc(S(=O)(=O)N3CCOCC3)s2)cc1 | 13% (inactive) | –
O=C(CSc1nnc(-c2ccccc2)o1)Nc1ccccc1F | – | 0.25 µM (active)
COc1ccc(C2(CNC(=O)/C=C/c3ccco3)CCCC2)cc1OC | -3.56% (inactive) | –
CN(C)C(CNC(=O)CNC(=O)c1ccc2ccccc2c1)c1ccccc1 (stereo not drawn) | -0.761% (inactive) | –
Cc1ccccc1NC(=O)CSc1ccc(-c2cccnc2)nn1 | -0.999% (inactive) | –
Cc1nnc2n(c1=O)N=C(c1ccc(Cl)cc1)CS2 | – | 1.12 µM (active)
CCCOC(=O)Cn1cnc2scc(-c3ccc(OC)cc3)c2c1=O | -5.85% (inactive) | –
COc1ccc(NC(=O)CSc2ccc([N+](=O)[O-])cc2)cc1S(=O)(=O)N1CCOCC1 | -1.44% (inactive) | –
Cc1ccc(C(=O)NCc2ccc3c(c2)OCO3)cc1C | – | 31.5 µM (active)
CCCCc1cc(=O)oc2cc(OCC(=O)N3CCOCC3)ccc12 | 5.92% (inactive) | –
Cn1c(SCc2ccccc2)nnc1-c1cnccn1 | – | 15.8 µM (active)
OCCC1CN(Cc2nc3ccccc3s2)CCN1C1CCCC1 (stereo not drawn) | 6.25% (inactive) | –
CC1=C(C(=O)OC2CCCC(C)C2)C(c2ccccc2)NC(=O)N1 (stereo not drawn) | -11.2% (inactive) | –
O=[N+]([O-])c1cnccc1Nc1ccc(F)cc1 | 9.68% (inactive) | –
Cc1ccc(CNC(=O)Nc2ccc(C)cc2)cc1 | – | 25 µM (active)
Nc1c(N(CCO)C(=O)/C=C/c2ccco2)c(=O)[nH]c(=O)n1Cc1ccccc1 | -2.89% (inactive) | –
COCCNC(=O)CN1C(=O)NC(c2ccccc2)(c2ccccc2)C1=O | 1.47% (inactive) | –

Structure (SMILES) | activity, positive = activation | Potency
CCOc1ccc(CNC(=O)C2CCCN(S(C)(=O)=O)C2)cc1OC (stereo not drawn) | 8.81% (inactive) | –
CC1(C)CC(=O)c2c(O)c(-c3ccccc3)c(=O)n(-c3ccccc3)c2C1 | 4.96% (inactive) | –
CNC(=O)Cn1nc(C)c2ccccc2c1=O | 3.92% (inactive) | –
O=C(CN1C(=O)COc2ccc(Cl)cc21)NCC1CCCO1 (stereo not drawn) | -1.19% (inactive) | –
CCOC(=O)CSc1nc2cc(C)ccc2cc1C#N | – | 0.499 µM (active)
CCCC(C)NC(=O)c1ccc(OCc2ccc(Cl)cc2)c(OC)c1 (stereo not drawn) | 5.79% (inactive) | –
COc1ccc2oc(=O)c(C(=O)NC(C)c3ccccc3)cc2c1 (stereo not drawn) | 7.72% (inactive) | –
COc1ccc(/C=C\C(=O)c2c(O)ccc3c(C)cc(=O)oc23)cc1OC | -33.2% (inactive) | –
COC(=O)c1ccccc1NC(=O)c1ccc(-c2ccc(Br)cc2)o1 | -2.77% (inactive) | –
Cc1ccc2nc(Nc3ccc(Cl)cc3)c3nncn3c2c1 | 4.35% (inactive) | –
CCOC(=O)C1(Cc2cccc(Cl)c2)CCCN(C(=O)CCSC)C1 (stereo not drawn) | 10.7% (inactive) | –
COc1cccc(CNC(=O)CN(c2cc(C)cc(C)c2)S(=O)(=O)c2c(C)noc2C)c1 | -4.87% (inactive) | –
COc1ccc(/C=C\c2onc(C)c2S(=O)(=O)N2CCC(C(=O)NCCC(C)C)CC2)cc1 | -0.647% (inactive) | –
CCN(CC(=O)N(CC(C)C)c1c(N)n(CC(C)C)c(=O)[nH]c1=O)Cc1nc2ccccc2c(=O)[nH]1 | -0.302% (inactive) | –
COC(=O)c1cn(NC(=O)C2CCCCC2)c(=O)c2ccccc12 | -0.672% (inactive) | –
O=C(CSc1nnc(Cc2cc(=O)[nH]c(=O)[nH]2)n1-c1ccc(Cl)cc1)NC1CCCC1 | -2.11% (inactive) | –
